KCNQ2 inh – inhibitors of rat KCNQ2 potassium channel | O88943 | CHO-K1 KCNQ2, FluxOR thallium flux, 20 min; stronger effect = lower value | B-score at 10 µM | hit rate 1.1% among 310,000 | AID 2156;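 active = fluorescence ratio B-score at most minus 3 library SDs, with starting brightness B-score within 2 library SDs, cut at about -5.5 in these data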
Target sequence (O88943 whole entry, looked up): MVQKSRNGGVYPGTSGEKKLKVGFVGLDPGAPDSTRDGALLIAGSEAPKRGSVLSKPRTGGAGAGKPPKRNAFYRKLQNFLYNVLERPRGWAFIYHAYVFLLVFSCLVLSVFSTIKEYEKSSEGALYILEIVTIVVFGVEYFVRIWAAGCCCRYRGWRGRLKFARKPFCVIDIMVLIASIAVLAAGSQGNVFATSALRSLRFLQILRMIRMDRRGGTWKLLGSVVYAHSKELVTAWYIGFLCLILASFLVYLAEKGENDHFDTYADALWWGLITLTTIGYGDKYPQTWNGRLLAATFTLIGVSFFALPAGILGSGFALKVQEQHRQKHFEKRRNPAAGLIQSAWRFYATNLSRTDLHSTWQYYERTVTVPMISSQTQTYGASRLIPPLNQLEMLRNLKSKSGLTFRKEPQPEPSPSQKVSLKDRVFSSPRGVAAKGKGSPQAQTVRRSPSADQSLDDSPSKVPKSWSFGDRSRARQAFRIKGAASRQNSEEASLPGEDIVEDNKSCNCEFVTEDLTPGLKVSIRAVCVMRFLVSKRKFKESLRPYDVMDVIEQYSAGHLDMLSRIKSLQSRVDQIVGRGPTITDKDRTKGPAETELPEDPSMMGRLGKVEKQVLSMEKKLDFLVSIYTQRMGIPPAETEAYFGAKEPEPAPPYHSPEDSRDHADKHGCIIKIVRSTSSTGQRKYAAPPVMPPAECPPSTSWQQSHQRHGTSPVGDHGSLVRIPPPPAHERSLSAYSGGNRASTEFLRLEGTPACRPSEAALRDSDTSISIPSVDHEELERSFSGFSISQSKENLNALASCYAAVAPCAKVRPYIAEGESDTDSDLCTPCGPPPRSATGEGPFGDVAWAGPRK
KCNQ2 pot – potentiators of rat KCNQ2 potassium channel; B-score at 10 µM; hit rate 0.54% among 310,000; O88943; CHO-K1 KCNQ2, FluxOR thallium flux fluorescence; stronger effect = higher value;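 active = fluorescence ratio B-score at least 3 SD of library B-scores, with initial fluorescence B-score within 3 of them, cut at about 5.3 in these data; same plate scores as AID 2156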;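 also: B-score of peak minus minimum over baseline fluorescence ratio after K+ and Tl+ stimulus; positive B-score means potentiation of KCNQ2 with more thallium influx and brighter signal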
An asterisk follows results filed as active; i = inactive; . = not tested or not shown. Sampled rows, rich in hits. Any-hit rate of the full collection: about 1.6%.

SMILES	KCNQ2 inh	KCNQ2 pot
O=C(CCCc1c[nH]c2ccccc12)NCc1ccccc1C(F)(F)F	i	.
COc1ccccc1NS(=O)(=O)c1cc(C(=O)NCc2ccco2)ccc1C	i	.
COc1ccc(CNC(=O)C2CCN(c3nc(-c4ccccc4)nc4c3CCC4)CC2)cc1	i	.
Cc1ccc(C(=O)c2ccc([N+](=O)[O-])cc2)cc1C	i	5.6*
CC(C)(C)c1ccc(C(=O)Nc2ccc(O)c3c(=O)cc(-c4ccccc4Cl)oc23)cc1	-7*	-7
Cc1cc(C)c(NC(=O)c2ccccc2CCc2ccccc2)c(C)c1	i	.
COc1ccc(N(C)S(=O)(=O)c2cccc(C(=O)OC(C(=O)Nc3cc(C)cc(C)c3)c3ccccc3)c2)cc1 (stereo not given)	-5.7*	-5.7
Cc1nnc(SCCC(=O)Nc2ccccc2Cl)o1	i	.
COc1ccc(NC(=O)C(Sc2nnc(-c3ccncc3)n2-c2ccccc2C)c2ccccc2)cc1Cl (stereo not given)	-5.5*	-5.5
CSc1nc(Cl)c(Cc2ccc(OC(C)C)cc2)c(N(C)C)n1	-6*	-6
Cc1cc(NC(=O)COC(=O)[C@H](Cc2c[nH]c3ccccc23)NC(=O)c2ccc(F)cc2)no1	-7.2*	-7.2
O=C(CSc1nc2ccsc2c(=O)n1NC(=O)c1ccccc1)Nc1nccs1	i	.
C=C1SC(=Nc2ccccc2Cl)N(C(=O)c2sc3ccccc3c2Cl)C1(C)C	-5.8*	-5.8
N#Cc1cnn(-c2cccc(Cl)c2)c1-n1cccc1	i	0.75
Cc1csc2ncc(C(=O)NC(C)c3ccccc3)c(=O)n12 (stereo not given)	i	.
Cc1ccc(C2=NOC(C)(c3nnc(-c4cccc(Cl)c4)o3)C2)cc1 (stereo not given)	i	.
COc1ccc(NC(=O)CN(C)C(=O)C(C)Oc2ccc(Br)cc2)cc1 (stereo not given)	i	0.07
Cc1ccc(C(=O)N2CCOCC2)cc1S(=O)(=O)N1CCCCC1	i	0.97
O=C(NCc1ccco1)c1ccc(Cn2c(=O)c3ccccc3n(Cc3ccc(Cl)cc3)c2=O)cc1	-6.5*	-6.5
CC(=N\Nc1ccccc1)/C(=N/O)C(=O)Nc1ccccc1	-6*	-6
COc1ccccc1-c1ccc(SCc2cccc(C)c2)nn1	-6.2*	-6.2
CCSc1n[nH]c2nc3c(c(=O)n12)C1(CCCC1)Cc1ccccc1-3	i	.
CCOC(=O)/C(=C/c1ccc(OC(=O)c2ccncc2)cc1)C(C)=O	-5.7*	-5.7
O=C(NC(=S)NNC(=O)c1cccs1)c1ccccc1	i	.
CCc1ccc(NC(=O)c2ccccc2NC(=O)C2CCCO2)cc1 (stereo not given)	i	0.47
SMILES	KCNQ2 inh	KCNQ2 pot
Cc1nn2c(N)c(-c3ccccc3)cnc2c1-c1ccc(Cl)cc1	i	.
CCOc1ccc(S(=O)(=O)Nc2cccc(C(=O)NCC3CCCO3)c2)cc1 (stereo not given)	i	0.73
CN1CCN(C2Cc3cc(Cl)ccc3Sc3cc(F)ccc32)CC1 (stereo not given)	-6.9*	-6.9
Cc1ccc(OCCCSc2ncccn2)cc1C	i	.
Cc1c(Cl)cn2c(=O)cc(CN3CCN(c4ccc(F)cc4)CC3)nc2c1Cl	i	.
O=C(Cn1cnc([N+](=O)[O-])n1)c1ccc(O)c(O)c1	i	.
O=C(NCC1(c2ccccc2)CCCC1)C(=O)NCC1(c2ccccc2)CCCC1	i	.
O=C(Nc1ccccc1OCc1ccccc1)c1ccccc1Br	i	.
O=C(/C=C/c1ccccc1)N(c1ccccn1)C1CCCCC1	i	.
CC(C)c1ccc(S(=O)(=O)N(C)C2(C)CCS(=O)(=O)C2)cc1 (stereo not given)	i	1.2
CCOc1ccccc1C(=O)NC(C(=O)OCC(=O)Nc1nnc(-c2ccccc2)o1)C(C)C (stereo not given)	i	.
O=S(=O)(/N=C(/c1ccc(F)cc1)N1CCCCC1)c1ccc(Cl)cc1	i	0.9
COc1ccc(-c2cc(-c3cc(C)ccc3O)[nH]n2)cc1	i	0.62
N#CCSCC(=O)Nc1ccc(Cl)cc1	i	0.01
CCCN(CC1CC1)C(=O)CSc1ncnc2sc(C)c(C)c12	-6.3*	-6.3
CC(C)CCN1C(=O)C2(OCCCO2)c2cc(Cl)ccc21	i	.
C/C=C/c1ccc(OCCCCOc2ccccc2C(C)=O)c(OC)c1	-7.5*	-7.5
O=C1c2ccccc2OC2(C=Cc3ccccc3O2)N1Cc1ccccc1 (stereo not given)	-8.3*	-8.3
COCCNC(=O)C(=O)Nc1cc2c3c(c1)CCC(=O)N3CCC2	i	.
COC(=O)CCC(=O)NC(=S)Nc1ccc(S(=O)(=O)Nc2cc(OC)nc(OC)n2)cc1	-6.4*	-6.4
O=C(CN(Cc1ccccc1Cl)C(=O)c1csnn1)NC1CCCC1	i	1.3
COc1ccc2nc3oc(C(=O)N4CCN(c5cccc(Cl)c5)CC4)cc3cc2c1	-5.8*	-5.8
COc1cccc(NC(=O)Cn2cc3c(n2)CCCCC3)c1	-6.5*	-6.5
O=C(NCCN1CCOCC1)c1cccc(S(=O)(=O)NCc2ccccc2)c1	i	.
Cc1nn(CC(=O)NNC(=O)c2cccc(Br)c2)c(C)c1[N+](=O)[O-]	i	.
SMILES	KCNQ2 inh	KCNQ2 pot
CSc1ccccc1NC(=O)CN(C1CCCCC1)S(C)(=O)=O	i	.
N#CC(C(=O)NCCc1ccccc1)c1nc2ccccc2nc1N1CCCCC1 (stereo not given)	i	.
CC12CCC(C(=Nc3ccc(N=C4C(=O)C5(C)CCC4C5(C)C)cc3)C1=O)C2(C)C	i	.
Cc1ccc(NC(=S)NCCc2ccccc2)c(C)c1	i	.
Cc1cc(C)c(C(=O)NC2CCCc3c2cnn3-c2cccc(C)c2C)o1 (stereo not given)	-6.6*	-6.6
CCC1=NN(C(=O)c2ccc(Cl)cc2)C(O)(c2ccc(C)cc2)C1 (stereo not given)	i	2.1
CC(C)CCn1c(O)c(N=NC(=O)c2ccco2)c2ccccc21	i	.
CCOC(=O)CNC(=S)N(Cc1ccco1)Cc1ccccc1Cl	-6.5*	-6.5
Oc1c(CN2CCCCC2)cc(Br)c2cccnc12	i	8.4*
Cc1cccc(-c2cc(C(=O)N/N=C/c3cccnc3)c3ccccc3n2)c1	i	.
N#Cc1nc(COc2cccc(Cl)c2)oc1N1CCN(c2ccccc2)CC1	i	.
CC12CCC(=O)N1C(C(=O)Nc1ccc(Cl)c(Cl)c1)CS2 (stereo not given)	i	.
COC(=O)c1ccccc1S(=O)(=O)N1CCC(C(=O)OCc2ccc([N+](=O)[O-])cc2)CC1	i	.
Cn1c(CCC(=O)Nc2cc(S(C)(=O)=O)ccc2Cl)nc2cc(S(=O)(=O)N3CCOCC3)ccc21	i	.
Cc1ccc(NC(=S)NC(=O)c2ccc(-c3ccc(Cl)cc3)o2)c(O)c1	i	1.1
C=CCn1c(COc2ccc(Cl)cc2)nnc1SCc1ccc(C#N)cc1	i	.
O=C(N1CCN(c2cccc(Cl)c2)CC1)C1(S(=O)(=O)c2ccc(Cl)cc2)CC1	i	.
Cc1cccc(Nc2nc(N3CCOCC3)nc(N3CCOCC3)n2)c1	i	0.48
CC(=O)c1ccc(NC(=O)COC(=O)c2ccccc2Sc2ccccc2C#N)cc1	i	0.6

Bioassay records (PubChem BioAssay)
